Hit rate of the full screen: of about 5,600 compounds, about 390 (7%) showed an effect of 50% or more. The sample holds strong results, similar compounds and a random draw of the others, so the mix is not that of the screen. Starred links: 1 amine or outer side, 2 acyl side, 3 side chain; linkers in the order of their positions; H or OH if unused. Positions of bridges follow the written chain, without caps; N, C: chain ends. Non-standard residues stand in square brackets, D forms with d. Residues, ends and D or L forms follow the SMILES beside them. *: point of attachment. pTerphenylCO(4''-OnC5H11) = CCCCCOc1ccc(-c2ccc(-c3ccc(C(=O)*)cc3)cc2)cc1; Orn(4R-OH,5R-OH) = O=C([C@H](C[C@@H](O)[C@@H](O)N[*:3])N[*:1])[*:2]; hTyr(3S-OH,4S-OH) = N[C@H](C(=O)O)[C@H](O)[C@@H](O)c1ccc(O)cc1; Pro(3S-OH,4S-Me) = C[C@H]1CN[C@H](C(=O)O)[C@H]1O; Hyp = O=C(O)[C@@H]1C[C@@H](O)CN1
Target: T1, Protein deacetylase HDAC6 (Homo sapiens) (UniProt Q9UBN7)
T1 sequence (whole entry): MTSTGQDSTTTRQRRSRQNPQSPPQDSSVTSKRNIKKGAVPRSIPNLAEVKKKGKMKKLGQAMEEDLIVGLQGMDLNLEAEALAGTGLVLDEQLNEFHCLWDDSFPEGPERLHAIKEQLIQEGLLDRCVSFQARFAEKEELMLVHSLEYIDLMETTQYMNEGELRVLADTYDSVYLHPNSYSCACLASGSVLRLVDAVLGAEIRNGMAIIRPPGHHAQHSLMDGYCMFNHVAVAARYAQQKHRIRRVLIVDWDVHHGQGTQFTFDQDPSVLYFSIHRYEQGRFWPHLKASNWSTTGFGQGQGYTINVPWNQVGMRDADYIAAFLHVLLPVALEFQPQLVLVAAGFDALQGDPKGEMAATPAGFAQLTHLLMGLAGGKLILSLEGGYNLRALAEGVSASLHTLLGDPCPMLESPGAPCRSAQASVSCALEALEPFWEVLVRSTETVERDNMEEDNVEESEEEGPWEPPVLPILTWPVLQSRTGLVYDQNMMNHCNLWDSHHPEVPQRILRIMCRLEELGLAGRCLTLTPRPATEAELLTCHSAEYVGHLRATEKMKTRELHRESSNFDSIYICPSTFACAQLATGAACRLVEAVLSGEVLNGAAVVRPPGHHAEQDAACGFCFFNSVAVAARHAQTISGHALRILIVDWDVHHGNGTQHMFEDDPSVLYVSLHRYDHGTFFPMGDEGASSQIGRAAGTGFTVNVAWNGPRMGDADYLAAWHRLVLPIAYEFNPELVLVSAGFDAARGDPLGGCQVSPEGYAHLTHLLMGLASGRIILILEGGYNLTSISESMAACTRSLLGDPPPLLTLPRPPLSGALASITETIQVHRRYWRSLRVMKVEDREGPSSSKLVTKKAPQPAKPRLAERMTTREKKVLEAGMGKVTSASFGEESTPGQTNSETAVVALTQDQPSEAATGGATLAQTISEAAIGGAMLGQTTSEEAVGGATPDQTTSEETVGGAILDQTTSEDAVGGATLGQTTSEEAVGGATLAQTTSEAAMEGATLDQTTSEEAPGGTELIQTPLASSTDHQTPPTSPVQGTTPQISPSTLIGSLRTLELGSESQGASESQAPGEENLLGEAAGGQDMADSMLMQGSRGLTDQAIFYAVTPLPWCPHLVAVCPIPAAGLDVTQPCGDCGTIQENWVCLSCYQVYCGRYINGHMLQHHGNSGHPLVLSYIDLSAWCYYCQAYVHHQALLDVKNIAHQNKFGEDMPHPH
Details: at 10 µM

SMILES	inhibition [%]
COc1cccc2c1C(=O)c1c(O)c3c(c(O)c1C2=O)C[C@@](O)(C(=O)CO)C[C@@H]3O[C@H]1C[C@H](N2CCO[C@H](OC)C2)[C@H](O)[C@H](C)O1	43.2
COc1ccc(C2CNC(=O)NC2)cc1O[C@H]1C[C@@H]2CC[C@H]1C2	6.99
O/N=C/c1cc[n+](COC[n+]2ccc(/C=N/O)cc2)cc1	-4.53
COc1cc(C(=O)NCCCCCC(=O)O)cc(OC)c1OC	0.73
Fc1ccccc1CNCc1ccc(-c2ccnc3[nH]ccc23)cc1	44.7
O=C(NCc1ccccc1)c1csc(Nc2ccncn2)n1	44.2
COc1cc(O)cc([C@@H]2CC(=O)c3c(O)cc(O[C@@H]4O[C@H](CO)[C@@H](O)[C@H](O)[C@H]4O[C@@H]4O[C@@H](C)[C@H](O)[C@@H](O)[C@H]4O)cc3O2)c1	5.67
CC(=O)[C@]1(N)Cc2c(O)c3c(c(O)c2[C@@H](O[C@H]2C[C@H](O)[C@H](O)CO2)C1)C(=O)c1ccccc1C3=O	18.4
Cc1ccccc1OCC(O)CNCCOc1ccc(C(N)=O)cc1 (stereo unspecified)	0.61
C=CC(=O)N1CCC[C@@H](n2nc(-c3ccc(Oc4ccccc4)cc3)c3c(N)ncnc32)C1	73
C[C@H]1CN(Cc2ccc(CC(=O)N3CCC(Nc4cccc(F)c4)CC3)cc2)CCN1	44.9
Cc1ccc(NC(=O)CCCCCC(=O)Nc2ccccc2N)cc1	-2.93
C[C@H](N)C(=O)N[C@@H](CCC(N)=O)C(=O)O (H-Ala-Gln-OH)	-3.39
CC(C)Cc1ccc(C(C)C(=O)NCCO)cc1 (stereo unspecified)	5.6
O=C(O)c1ccccc1Nc1cccc(C(F)(F)F)c1	30.6
COc1cc(NC(=O)c2cccc(-n3cc(NC(=O)Nc4cccc(C)c4)cn3)c2)cc(OC)c1OC	0.29
O=C(NCCN1CCC(n2c(=O)[nH]c3ccccc32)CC1)c1cc2cc(F)ccc2[nH]1	22.7
O=C(Nc1cc(C(F)(F)F)cc(C(F)(F)F)c1)Nc1c(Br)cc(Br)cc1-c1nnn[nH]1	0.45
COC1/C=C/OC2(C)Oc3c(C)c(O)c4c(O)c(c(/C=N/N=C/N5CCCCC5)c(O)c4c3C2=O)NC(=O)/C(C)=C\C=C\C(C)C(O)C(C)C(O)C(C)C(OC(C)=O)C1C (stereo unspecified)	5.78
CC(C)(C)c1ccc(O)cc1	17.6
Cc1cc(O)c2c(c1)C(=O)c1cc(O)cc(O)c1C2=O	99.6
COc1cc([C@@H]2c3cc4c(cc3[C@@H](O[C@@H]3O[C@@H]5CO[C@@H](C)O[C@H]5[C@H](O)[C@H]3O)[C@H]3COC(=O)[C@H]23)OCO4)cc(OC)c1OP(=O)(O)O	5.48
CNC(=O)Oc1ccccc1OC(C)C	19.4

SMILES	inhibition [%]
Cn1ncnc1COc1nn2c(-c3c(F)cccc3F)nnc2cc1C1CCC1	3.27
CN1CC[C@@]2(C)c3cc(O)ccc3N(C)[C@H]12	6.94
CC(C)(C)C#Cc1cc(N(C(=O)[C@H]2CC[C@H](C)CC2)[C@H]2CC[C@@H](O)CC2)c(C(=O)O)s1	26.8
CCOC(=O)C(=O)Nc1cccc(OC)c1C(N)=O	24.8
CC(C(=O)O)c1ccc2c(c1)Cc1ccccc1-2 (stereo unspecified)	63.7
N[C@@H](CSCCCO)C(=O)O	24.6
NC(=O)c1cccc(-c2cccc(OC(=O)NC3CCCCC3)c2)c1	95.1
COc1cccc2c1C(=O)c1c(O)c3c(c(O)c1C2=O)C[C@@](O)(C(=O)CO)C[C@@H]3O[C@H]1C[C@H](N)[C@H](O[C@@H]2CCCCO2)[C@H](C)O1	92.2
CCCCCOc1ccc(-c2ccc(-c3ccc(C(=O)N[C@H]4C[C@@H](O)[C@@H](O)NC(=O)[C@@H]5[C@@H](O)[C@@H](C)CN5C(=O)[C@H]([C@@H](C)O)NC(=O)[C@H]([C@H](O)[C@@H](O)c5ccc(O)cc5)NC(=O)[C@@H]5C[C@@H](O)CN5C(=O)[C@H]([C@@H](C)O)NC4=O)cc3)cc2)cc1 ({pTerphenylCO(4''-OnC5H11)}-[Orn(4R-OH,5R-OH)]T[Hyp][hTyr(3S-OH,4S-OH)]T[Pro(3S-OH,4S-Me)]; lactam 1-C)	16.9
O=C(O)CC1CC(c2ccccc2)=NO1 (stereo unspecified)	32.1
Cc1cc(NC(=O)C(c2ccccc2)N2CCCc3ccccc32)no1 (stereo unspecified)	6.26
CC(=O)Nc1ccc(C(=O)NC(C)(C)C)cc1	9.15
C#CCC(Cc1cnc2nc(N)nc(N)c2n1)c1ccc(C(=O)N[C@@H](CCC(=O)O)C(=O)O)cc1 (stereo partly specified)	30
CCN(CC)C(=O)C1(c2ccccc2)CC1CN (stereo unspecified)	-2.35
C[C@]12C=CC(=O)C=C1CC[C@@H]1[C@@H]2[C@@H](O)C[C@@]2(C)[C@H]1CC[C@]2(O)C(=O)COP(=O)(O)O	22.1
O=C(CCCl)NCCc1ccccc1	11.9
CCc1nc(C)ccc1O	3.81
O=C(O)Cc1ccc2c(c1)C(=O)c1ccccc1CO2	75
c1ccc(CNc2ncnc3[nH]cnc23)cc1	3.46
CCC(=O)c1ccc(OCC(O)CN2CCN(c3ccccc3)CC2)cc1 (stereo unspecified)	19.9
C=C1/C(=C\C=C2/CCC[C@]3(C)[C@@H]([C@H](C)/C=C/[C@H](C)C(C)(C)O)CC[C@@H]23)C[C@@H](O)C[C@@H]1O	-3.96
C[C@]12CC[C@H]3C(=CCc4cc(O)ccc43)[C@@H]1CCC2=O	53.8
N=C(Nc1ccccc1)c1cccs1	37.1

— ChEMBL document CHEMBL4808148, “HDAC6 screening dataset using tau-based substrate in an enzymatic assay yields selective inhibitors and activators” (2021)
